This is part of a sample that, as a whole, favours compounds with a hit. Of some 79,000 tested, about 15% had one in any assay. Active and inactive are the calls of the source. Cut-off read from the data, not from the text of the source: active = growth inhibition above about 70%; inactive = the rest. Residues, ends and D or L forms follow the SMILES beside them. *: point of attachment. Fmoc = O=C(OCC1c2ccccc2-c2ccccc21)*; Boc = CC(C)(C)OC(=O)*
Assay: NCI Yeast Anticancer Drug Screen. Data for the CLN2oe strain (AID 163);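 note: 0% = growth of vehicle-only control cultures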
Settings: S. cerevisiae CLN2oe strain, at 33.0 µM, hits give high values
Outline: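 Values reflect how much compound exposure reduced yeast growth, referenced to vehicle-exposed cells. Assay organism is a strain with a defined genetic change affecting cell-cycle control.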

Row | SMILES | growth inhibition
1 | CC(C)C(=O)CC(Sc1ccc(N)cc1)c1ccccc1 (stereo not drawn) | 20% (inactive)
2 | CC(C)OP(=O)(OC(C)C)/C(Cl)=N/Nc1ccc([N+](=O)[O-])cc1 | 95% (active)
3 | O=[N+]([O-])c1cc(Cl)ccc1S(=O)(=O)c1ccc(Cl)cc1[N+](=O)[O-] | 82% (active)
4 | CCCCCCNCCCNc1c2cc(OC)ccc2nc2cccc([N+](=O)[O-])c12 | 53% (inactive)
5 | N#CCC(=O)N/N=C(\c1ccccc1)C(c1ccccc1)C1(O)C(=O)Nc2c(Cl)ccc(Cl)c21 (stereo not drawn) | -8% (inactive)
6 | CN(C)CCNCCCNc1c2ccccc2nc2cccc([N+](=O)[O-])c12 | 22% (inactive)
7 | CCC[CH2][Ge]([CH2]CCC)([CH2]CCC)[O]C(=O)C(O)c1ccccc1 (stereo not drawn) | 83% (active)
8 | COc1ccc(-c2cc(-c3cc(C)cc(Cl)c3O)nc3[nH]c(=S)[nH]c(=S)c23)cc1 | -5% (inactive)
9 | O=[N+]([O-])c1ccc(/C=C\c2ccc3c(c2)OCO3)c([N+](=O)[O-])c1 | 16% (inactive)
10 | O=C1c2ccccc2N2OC3(N4CCCC4)CCCCC3C12c1ccccc1 (stereo not drawn) | 4% (inactive)
11 | Cc1oc2ccccc2c(=O)c1Cn1nnc2ccccc21 | -5% (inactive)
12 | CC1(C)OC(=O)C(=Cc2ccc([N+](=O)[O-])s2)C(=O)O1 | 63% (inactive)
13 | CCN(CC)CCCNc1ccc([N+](=O)[O-])c2nc3ccc(OC)cc3c(NCCCN(CC)CC)c12 | -6% (inactive)
14 | COc1cccc(/C=C2\S/C(=N/Nc3nc(-c4ccc([N+](=O)[O-])cc4)cs3)NC2=O)c1O | 90% (active)
15 | C1=CCN([B-](c2ccccc2)[C+]2CCCCC2)C=C1 | 32% (inactive)
16 | O=[N+]([O-])c1cc[n+]([O-])c(Cl)c1 | 79% (active)
17 | CCCNC(=O)OCc1c(COC(=O)NCCC)c(-c2ccc(Cl)c(Cl)c2)n2c1CCC2 | 4% (inactive)

Row | SMILES | growth inhibition
18 | CC1(C)CC(=O)C(C(=O)Nc2cccs2)=C(O)C1 | 63% (inactive)
19 | O=C(NO)c1coc2ccccc2c1=O | 8% (inactive)
20 | COc1ccc(C(C)c2cc3c(cc2OCC(C)=O)OCO3)cc1 (stereo not drawn) | -10% (inactive)
21 | CCS(=O)(=O)Nc1ccc(Nc2c3ccccc3nc3ccccc23)c(OC)c1 | 29% (inactive)
22 | O=S(=O)(c1ccccc1)N1CN2CN(C1)CN(S(=O)(=O)c1ccccc1)C2 | 13% (inactive)
23 | CC1=NN(C(=O)c2ccccc2O)C(=O)/C1=C/c1ccco1 | 91% (active)
24 | O=C1C=C(Br)C(=O)c2ccccc21 | 99% (active)
25 | C[N+](C)([O-])CCCNc1c2ccccc2nc2cccc([N+](=O)[O-])c12 | 82% (active)
26 | Cc1cccc2c(NCCCN(C)C)c3c([N+](=O)[O-])ccc(C)c3nc12 | 88% (active)
27 | OC1(c2ccccc2)C2CC=CC2C1(c1ccccc1)c1ccccc1 (stereo not drawn) | -7% (inactive)
28 | C[n+]1c(-c2ccc(/C=N/NC(=O)c3ccc(C(=O)N/N=C/c4ccc(-c5cn6ccccc6[n+]5C)cc4)cc3)cc2)cn2ccccc21 | 30% (inactive)
29 | CCN(CC)CCC(=O)Nc1ccc2sc3ccccc3c(=O)c2n1 | 6% (inactive)
30 | O=[N+]([O-])c1ccc2nc(=S)[nH]n2c1 | -5% (inactive)
31 | O=C(c1ccccc1)[C@H]1Nc2ccc(Cl)cc2[C@H]2OCCC[C@@H]12 | 23% (inactive)
32 | COc1cc([N+](=O)[O-])c2ncccc2c1Br | -11% (inactive)
33 | O=S(=O)(c1cccc(C(F)(F)F)c1)N1c2ccccc2-n2cccc2C1c1cccnc1 (stereo not drawn) | 94% (active)
34 | CC(C)(C)OC(=O)NCCCCC(NC(=O)C(Cc1c[nH]c2ccccc12)NC(=O)OCC1c2ccccc2-c2ccccc21)C(=O)O (stereo not drawn) (Fmoc-Trp-Lys(Boc)-OH; configuration not given here) | 17% (inactive)

Same assay, conditions: S. cerevisiae CLN2oe strain, at 100.0 µM, hits give high values

Row | SMILES | growth inhibition
35 | CC(C)C(=O)CC(Sc1ccc(N)cc1)c1ccccc1 (stereo not drawn) | 35% (inactive)
36 | CC(C)OP(=O)(OC(C)C)/C(Cl)=N/Nc1ccc([N+](=O)[O-])cc1 | 96% (active)
37 | O=[N+]([O-])c1cc(Cl)ccc1S(=O)(=O)c1ccc(Cl)cc1[N+](=O)[O-] | 79% (active)
38 | CCCCCCNCCCNc1c2cc(OC)ccc2nc2cccc([N+](=O)[O-])c12 | 96% (active)
39 | N#CCC(=O)N/N=C(\c1ccccc1)C(c1ccccc1)C1(O)C(=O)Nc2c(Cl)ccc(Cl)c21 (stereo not drawn) | -11% (inactive)
40 | CN(C)CCNCCCNc1c2ccccc2nc2cccc([N+](=O)[O-])c12 | 81% (active)
41 | CCC[CH2][Ge]([CH2]CCC)([CH2]CCC)[O]C(=O)C(O)c1ccccc1 (stereo not drawn) | 99% (active)
42 | COc1ccc(-c2cc(-c3cc(C)cc(Cl)c3O)nc3[nH]c(=S)[nH]c(=S)c23)cc1 | 87% (active)
43 | O=[N+]([O-])c1ccc(/C=C\c2ccc3c(c2)OCO3)c([N+](=O)[O-])c1 | 25% (inactive)
44 | O=C1c2ccccc2N2OC3(N4CCCC4)CCCCC3C12c1ccccc1 (stereo not drawn) | 98% (active)
45 | Cc1oc2ccccc2c(=O)c1Cn1nnc2ccccc21 | 19% (inactive)
46 | CC1(C)OC(=O)C(=Cc2ccc([N+](=O)[O-])s2)C(=O)O1 | 97% (active)
47 | CCN(CC)CCCNc1ccc([N+](=O)[O-])c2nc3ccc(OC)cc3c(NCCCN(CC)CC)c12 | -2% (inactive)
48 | COc1cccc(/C=C2\S/C(=N/Nc3nc(-c4ccc([N+](=O)[O-])cc4)cs3)NC2=O)c1O | 93% (active)
49 | C1=CCN([B-](c2ccccc2)[C+]2CCCCC2)C=C1 | 95% (active)
50 | O=[N+]([O-])c1cc[n+]([O-])c(Cl)c1 | 99% (active)
51 | CCCNC(=O)OCc1c(COC(=O)NCCC)c(-c2ccc(Cl)c(Cl)c2)n2c1CCC2 | 20% (inactive)

Row | SMILES | growth inhibition
52 | CC1(C)CC(=O)C(C(=O)Nc2cccs2)=C(O)C1 | 99% (active)
53 | O=C(NO)c1coc2ccccc2c1=O | 8% (inactive)
54 | COc1ccc(C(C)c2cc3c(cc2OCC(C)=O)OCO3)cc1 (stereo not drawn) | 76% (active)
55 | CCS(=O)(=O)Nc1ccc(Nc2c3ccccc3nc3ccccc23)c(OC)c1 | 59% (inactive)
56 | O=S(=O)(c1ccccc1)N1CN2CN(C1)CN(S(=O)(=O)c1ccccc1)C2 | -7% (inactive)
57 | CC1=NN(C(=O)c2ccccc2O)C(=O)/C1=C/c1ccco1 | 95% (active)
58 | O=C1C=C(Br)C(=O)c2ccccc21 | 99% (active)
59 | C[N+](C)([O-])CCCNc1c2ccccc2nc2cccc([N+](=O)[O-])c12 | 93% (active)
60 | Cc1cccc2c(NCCCN(C)C)c3c([N+](=O)[O-])ccc(C)c3nc12 | 96% (active)
61 | OC1(c2ccccc2)C2CC=CC2C1(c1ccccc1)c1ccccc1 (stereo not drawn) | 10% (inactive)
62 | C[n+]1c(-c2ccc(/C=N/NC(=O)c3ccc(C(=O)N/N=C/c4ccc(-c5cn6ccccc6[n+]5C)cc4)cc3)cc2)cn2ccccc21 | 38% (inactive)
63 | CCN(CC)CCC(=O)Nc1ccc2sc3ccccc3c(=O)c2n1 | 8% (inactive)
64 | O=[N+]([O-])c1ccc2nc(=S)[nH]n2c1 | 36% (inactive)
65 | O=C(c1ccccc1)[C@H]1Nc2ccc(Cl)cc2[C@H]2OCCC[C@@H]12 | 85% (active)
66 | COc1cc([N+](=O)[O-])c2ncccc2c1Br | -11% (inactive)
67 | O=S(=O)(c1cccc(C(F)(F)F)c1)N1c2ccccc2-n2cccc2C1c1cccnc1 (stereo not drawn) | 90% (active)
68 | CC(C)(C)OC(=O)NCCCCC(NC(=O)C(Cc1c[nH]c2ccccc12)NC(=O)OCC1c2ccccc2-c2ccccc21)C(=O)O (stereo not drawn) (Fmoc-Trp-Lys(Boc)-OH; configuration not given here) | 66% (inactive)
